Among the data in PubChem BioAssay AID485346 (Sanford-Burnham Center for Chemical Genomics, 2010) are inhibition values, retold here.

Among all 330,000 compounds or so, about 10,000 (3%) were called active. Many of the other results were omitted from the sample, so actives are more common in it than they were. A number with no mark means an inactive call.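 The calls were made as follows: active = inhibition of at least 50% at 8 µM in the primary screen; inactive = the rest.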

The assay deals with Protein Mdm4 (Homo sapiens) + E3 ubiquitin-protein ligase Mdm2 (Homo sapiens) (UniProt O15151+Q00987). Kind of assay: inhibitors of human Mdm2-MdmX association, primary screen, cell-based, luminescence, split luciferase, SaOS-2, uHTS (AID 485346). To be noted: SaOS-2 split-luciferase Mdm2/MdmX complementation, at 8 µM, stronger effect = higher value.
Chain of Protein Mdm4 (Homo sapiens) + E3 ubiquitin-protein ligase Mdm2 (Homo sapiens) (O15151 whole entry, looked up): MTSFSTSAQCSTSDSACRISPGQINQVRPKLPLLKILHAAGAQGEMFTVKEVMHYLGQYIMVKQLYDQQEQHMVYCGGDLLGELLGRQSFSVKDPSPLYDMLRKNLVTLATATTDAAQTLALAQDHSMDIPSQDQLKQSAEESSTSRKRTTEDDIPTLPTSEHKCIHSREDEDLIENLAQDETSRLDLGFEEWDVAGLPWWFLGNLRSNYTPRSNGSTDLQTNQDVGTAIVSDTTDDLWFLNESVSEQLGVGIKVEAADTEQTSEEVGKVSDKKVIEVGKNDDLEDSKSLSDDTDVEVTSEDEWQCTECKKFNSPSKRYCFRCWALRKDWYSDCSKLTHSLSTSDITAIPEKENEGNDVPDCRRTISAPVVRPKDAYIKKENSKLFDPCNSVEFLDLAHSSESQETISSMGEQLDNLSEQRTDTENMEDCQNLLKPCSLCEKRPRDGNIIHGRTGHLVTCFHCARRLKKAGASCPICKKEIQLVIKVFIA
Chain of Protein Mdm4 (Homo sapiens) + E3 ubiquitin-protein ligase Mdm2 (Homo sapiens) (Q00987 whole entry, looked up): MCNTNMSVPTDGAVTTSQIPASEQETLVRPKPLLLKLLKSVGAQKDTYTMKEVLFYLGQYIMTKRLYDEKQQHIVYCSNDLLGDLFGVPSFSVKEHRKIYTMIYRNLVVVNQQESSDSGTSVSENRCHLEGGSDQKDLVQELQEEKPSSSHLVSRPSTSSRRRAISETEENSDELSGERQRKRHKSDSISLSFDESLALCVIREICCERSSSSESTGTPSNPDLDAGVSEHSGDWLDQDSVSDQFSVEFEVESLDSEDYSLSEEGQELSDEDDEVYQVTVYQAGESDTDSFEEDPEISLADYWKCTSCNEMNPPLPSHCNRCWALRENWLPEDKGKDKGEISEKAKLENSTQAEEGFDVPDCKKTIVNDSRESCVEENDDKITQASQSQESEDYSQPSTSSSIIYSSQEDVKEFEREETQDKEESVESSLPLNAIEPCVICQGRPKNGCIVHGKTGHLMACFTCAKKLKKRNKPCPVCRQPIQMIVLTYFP
The term inhibition denotes the change of the read-out against control, counted positive when it falls. Turning to `CC(C)Oc1ccc(S(=O)(=O)N2CCOCC2)cc1NC(=O)C1CCCC1`, the inhibition was -52.3%.
With `CCc1noc(C)c1C(=O)Nc1nc2ccc(OC)cc2s1`, the inhibition is 0.6%.
`Brc1cnc(N2CCCC2)nc1N1CCCCC1`: the inhibition was -7.46%.
As for `CN(Cc1cccs1)C(=O)Cc1c[nH]c2ccccc12`, the inhibition is -16.7%.
`COc1cc(OC)cc(-c2sc3ccc(OC)cc3c2-c2ccc3cc[nH]c3c2)c1`: the inhibition is 13.6%.
The figure for `O=C(c1ccccc1)N1N=C(c2ccccc2O)CC1c1ccc(Br)cc1` (stereo unspecified) is 12%.
Consider `CC1CCN(C(=O)c2ccc(S(=O)(=O)Cc3cc(F)ccc3F)c([N+](=O)[O-])c2)CC1`, for which the inhibition was 68.4% (active).
The figure for `CCCCC(=O)N1CC2(C)CN(C(=O)CCCC)CC(C)(C1)C2=O` is -4.56%; for `O=c1c([N+](=O)[O-])cccn1Cc1ccc(F)cc1Cl` it is 10.4%.
Take `CCOc1ccc(N/C=C/C(=O)c2cc(OC)c(OC)c(OC)c2)cc1`: the inhibition was 28.5%.
In the case of `Cc1cc(C)nc(N/N=C/c2c(C)oc3ccccc23)n1`, the inhibition is 33.3%.
Turning to `O=S(=O)(Nc1cc(Cl)ccc1N1CCOCC1)c1ccccc1Cl`, the inhibition is 1.14%.
On to `O=C(NNc1ccccc1Cl)C(O)(c1cccc(C(F)(F)F)c1)c1cccc(C(F)(F)F)c1`, for which the inhibition is 94.5% (active).
As for `COC(=O)[C@@H]1C[C@@]2(O)[C@@H](O)[C@@H](O)[C@@H](O)C[C@H]2N1Cc1ccc(C)s1`, the inhibition is 10.5%.
The value for `Cc1cccc(NC(=O)c2nc[nH]c2C(=O)NCC(=O)OCc2ccccc2)c1` was 10.4%.
`COc1ccc(C2=NN(c3nc4ccccc4s3)C(=O)C2)cc1`: the inhibition was 1.88%.
As to `CC1CCCCC1NC(=O)/C(C#N)=C/C=C/c1ccccc1[N+](=O)[O-]` (stereo unspecified), the inhibition is 99.6% (active).
The figure for `Cc1cc(C)c(C#N)c(SCC(=O)N(CC(C)C)C2CCS(=O)(=O)C2)n1` (stereo unspecified) is 18%.
`COC(C[C@@H](O)C[C@H](O)[C@H](C)OCc1ccccc1)OC`: the inhibition is -23%.
The value for `CC1CCN(C(=O)c2ccc(CSc3ccc(Cl)cc3)cc2)CC1` was -14.2%.
In the case of `COc1cc2c(cc1OC)CN(C(=O)c1ccc(S(=O)(=O)N3CCCCCC3)cc1)CC2`, the inhibition was 11%.
The value for `CCOC(=O)CC(=O)CSc1nc(-c2ccccc2)cc(-c2ccc(Cl)cc2)c1C#N` was 17%; that for `Cc1c(Br)c([N+](=O)[O-])nn1C(C)C(=O)Nc1nccs1` (stereo unspecified) was 9.97%; that for `COc1ccc2c(c1OC)C(=O)OC2Nc1nc(-c2ccccc2)cs1` (stereo unspecified) was 98.5% (active).
For `CC(C)NC(=O)N1CCN(c2ccncc2S(=O)(=O)N2CCCCC2)CC1`, the inhibition was 14.5%.
Turning to `C=C(C)C(=O)O[C@H]1C/C(C)=C\C(=O)/C=C(\C)[C@H](O)[C@@H]2OC(=O)C(=C)[C@@H]21`, the inhibition is 95.4% (active).
The figure for `C=CCN1C(=O)C(O)(CC(=O)c2ccccn2)c2ccccc21` (stereo unspecified) is -5.9%.
The figure for `CCn1c(CC(=O)Nc2ccccc2C)nnc1SCC(=O)NC1=NCCS1` is 6.16%; for `O=C(NCCCCO)C(F)(F)C(F)(F)C(F)(F)C(=O)NCCCCO` it is -22.9%; for `Cc1cccc2cc(CN(Cc3cccs3)C(=S)NCc3ccco3)c(=O)[nH]c12` it is 19.1%.
The figure for `CCCN1CCN(C(=O)CCCNC(=O)c2ccc(Cl)cc2)CC1` is -0.622%.
Consider `COc1cccc2cc(C(=O)N3CCN(C(=O)c4ccccc4)CC3)c(=O)oc12`, for which the inhibition is 13.1%.
The value for `CCOc1ccc(CN2CCN(Cc3ccc4cc(F)ccc4n3)CC2CCO)cc1` (stereo unspecified) was -16.3%.
The figure for `COc1ccc(-c2nc3cc(C)ccn3c2NC2CCCCC2)cc1SC1CCCCC1` is 92.7% (active).
The value for `CC(C)c1ccc(NC(=O)C2CCCN(S(=O)(=O)c3cccnc3)C2)cc1` (stereo unspecified) was 20.9%; that for `CCn1cc(C(=O)N[C@@H](C)C(=O)NCCO)c(=O)c2cc3c(cc21)OCO3` was -4.24%; that for `COC(=O)c1ccccc1NC(=O)C1CC(=O)N(c2ccc(OC)cc2)C1` (stereo unspecified) was 15.5%.
For `COc1ccc(Br)cc1CN(C)C(=O)C1CC(=O)N(C2CCCC2)C1` (stereo unspecified), the inhibition is 9.72%.
With `Oc1ccccc1C1=NN(c2ccccc2)C(c2ccccc2)C1` (stereo unspecified), the inhibition was 58.3% (active).
The figure for `CCS(=O)(=O)c1ccc(C(=O)NC)c(Cl)c1Cl` is 13.4%; for `COC(=O)c1c(-c2ccc(C)cc2)csc1N` it is 16.7%; for `CC(C)(C)C(=O)NC(NC(=S)Nc1ccc(S(N)(=O)=O)cc1)C(Cl)(Cl)Cl` (stereo unspecified) it is 18.8%.
For `C=CS(=O)c1sc(Cl)c(N2CCOCC2)c1[N+](=O)[O-]` (stereo unspecified), the inhibition was 25.9%.
The value for `O=[N+]([O-])c1cc(S(=O)(=O)Nc2cccc(Cl)c2)ccc1N=Nc1c(O)[nH]c2ccccc12` was 97.4% (active); that for `Cc1[nH]c(C)c(S(=O)(=O)N2CCC(C)CC2)c1C(=O)N1CCCC1` was -8.55%; that for `COc1ccccc1NS(=O)(=O)c1ccc(C(=O)N2CCN(c3ccccc3O)CC2)cc1` was 19.3%.
The value for `CC(C)c1ccc(NC(=O)[C@@H](NC(=O)N2CC(=O)Nc3ccccc32)C(C)C)cc1` was 46.3%.
The value for `O=C1c2ccccc2C2=Nc3ccccc3SC(c3ccccc3F)C12` (stereo unspecified) was 65.3% (active); that for `COc1ccc(CNS(=O)(=O)c2cc3c4c(c2)CCN4C(=O)CC3)cc1` was -14.5%; that for `Cc1ccc(Cn2nnc3c(=O)n(CC(=O)N4CCCCC4)cnc32)cc1` was 8.92%.
As for `C=CC[C@@H](Cc1ccc(F)cc1)C(=O)OC[C@H]1CCCN1C(=O)[C@H](CC=C)CC(=O)N(CCO)Cc1ccccc1`, the inhibition was 38.8%.
The figure for `CC1CCN(CC(=O)Nc2nccs2)CC1` is 32.3%.
As to `Clc1ccc2c(c1)C1=C(C(c3ccncc3)O2)C(c2ccc(Br)cc2)n2ncnc2N1` (stereo unspecified), the inhibition was 70.4% (active).
In the case of `CC1CCCN(c2ccc(C(=O)NCCc3ccccc3)cn2)C1` (stereo unspecified), the inhibition was -61.6%.
The figure for `COc1ccccc1-c1sc2ccccc2c1C#CC1(O)CCCCC1` is 12%; for `COc1cc(/C=C/C(=O)OCC(=O)c2ccccc2)cc(OC)c1OC` it is 20.5%.
Take `CC1C(=O)NC(=O)C1c1ccccc1` (stereo unspecified): the inhibition was 10.9%.
The figure for `CCOc1ccc(-n2c(O)c(/C=N/Nc3nc(C)cc(C)n3)c3ccccc3c2=O)cc1` is 65.3% (active).
As for `CC1C(=O)N(Cc2ccccc2)c2ccccc2N1C(=O)c1ccccc1` (stereo unspecified), the inhibition is 4.7%.
The value for `COc1ccc(-c2n[nH]c(C)c2-c2ccccc2OC)c(O)c1` was 38.6%.
The value for `Cc1ccc(NN=Nc2nc3c([nH]2)c(=O)n(C)c(=O)n3C)cc1` was -16.4%; that for `O=C(NCc1ccccc1)C1=C[C@@H](C2CCCCC2)C[C@@H](OCc2ccc(CO)cc2)O1` was 55.5% (active).
As for `COc1cccc(/C=C(/CC(=O)Nc2ccc(N3CCOCC3)cc2)c2nc3ccccc3s2)c1`, the inhibition was 18.2%.
For the compound `CCOc1cc(CNCc2ccccn2)ccc1OCC(=O)NC(C)(C)C`, the inhibition is -2.81%.
The figure for `CC12CCC(C(=O)N(NC(=O)c3ccccc3O)C1=O)C2(C)C` (stereo unspecified) is 61.1% (active).
Regarding `COC(=O)c1sc(SC)c(S(=O)(=O)C(C)C)c1N/N=C(\C#N)S(=O)(=O)c1ccccn1`, the inhibition is 9.73%.
For the compound `CCNC(=O)c1c(O)c2cccc3c2n(c1=O)CC3`, the inhibition is 80.5% (active).
The figure for `CCCCCNC(=O)c1cccnc1SCC(=O)Nc1ccccc1OC` is 1.51%; for `Cc1ccc2[nH]c(=O)c(CC(=O)O)c(-c3ccccc3)c2c1` it is 22%.
On to `CCOC(=O)c1ccc(NC(=O)c2nc[nH]c2C(=O)N[C@@H](CCCCNC(=O)OC(C)(C)C)C(=O)OC(C)(C)C)cc1`, for which the inhibition is 53.6% (active).
The value for `COc1ccc(-n2nc3c(N4CCC(C(=O)NCc5ccccc5)CC4)nnc(C)c3c2C)cc1` was 40.9%.
As to `COc1cccc(/C=N/NC(=O)c2[nH]nc3c2CCc2ccccc2-3)c1O`, the inhibition was 74.6% (active).
The value for `Cc1cccc(Nc2nc3c(S(=O)(=O)c4ccccc4)nnn3c3ccccc23)c1C` was 77.7% (active).
The figure for `CC1CCN(C(=O)c2ccc3c(c2)NC(=O)CN3)CC1` is 13%.
The value for `CCN(C(=O)CSc1nnnn1-c1ccc(OC)cc1)C1CCS(=O)(=O)C1` (stereo unspecified) was -4.86%; that for `COc1ccc(NC(=O)CCCC2CCCCC2)c(OC)c1` was -13.7%; that for `COC(=O)CCC(=O)N1CCCC(CO)(Cc2ccccc2)C1` (stereo unspecified) was -73.8%.
Take `CC(=O)C(CC(=O)N1CCCC1)C(=O)Nc1ccc(Cl)cc1` (stereo unspecified): the inhibition was -3.54%.
The value for `Cc1ccc(C(=O)/C=C/Nc2ccc(S(=O)(=O)Nc3onc(C)c3C)cc2)cc1` was 0.513%; that for `CC[C@]1(O)C[C@@H]2CN(CCc3c([nH]c4ccccc34)[C@@](C(=O)OC)(c3cc4c(cc3OC)N(C)[C@H]3[C@@](O)(C(=O)OC)[C@H](OC(C)=O)[C@]5(CC)C=CCN6CC[C@]43[C@@H]65)C2)C1` was 85.9% (active); that for `Clc1ccc(C[n+]2cc(-c3ccc(Cl)cc3)n3c2CCC3)cc1` was 31.8%.
Consider `CCCCCCCCCCOC(=O)Cn1c(COc2cccc(OC)c2)[n+](C)c2ccccc21`, for which the inhibition is 61.7% (active).
On to `Brc1ccc2ncnc(NCc3cccnc3)c2c1`, for which the inhibition is 73.1% (active).
The figure for `CCOC(=O)c1ccc2c(c1)nc(C)n2CC` is -24.3%; for `CC(C)c1cc(C(=O)N/N=C/C(Br)=C/c2ccccc2)n[nH]1` it is 66.1% (active); for `Cc1ccc(-c2cn3cc([N+](=O)[O-])ccc3n2)cc1` it is -68.9%.
The figure for `CSCCC(NS(=O)(=O)c1ccccc1F)C(=O)N1CC=C(c2ccccc2)CC1` (stereo unspecified) is -11.8%; for `CN(CCC#N)c1ncnc2scc(-c3ccccc3)c12` it is 21.2%; for `Cc1c(NC(=O)C(C)OC(=O)c2ccccc2O)c(=O)n(-c2ccccc2)n1C` (stereo unspecified) it is 13.1%.
With `COc1ccc(C#Cc2c(-c3ccc(OC)cc3)oc3ccc(-c4ccc5c(c4)OCO5)cc23)cc1`, the inhibition was -2.23%.
As to `COc1ccc(-c2c(C(C)=O)c(C)nc3sc4c(=O)n(-c5ccc(C)cc5)nnc4c23)cc1`, the inhibition was 16.5%.
